From PubChem BioAssay AID686979 (National Center for Advancing Translational Sciences (NCATS), 2013)
The whole screen tested about 420,000 compounds, of which about 50,000 (12%) were called active. Entries that show only a call come without a potency. Another 26% or so got no clear call; they are omitted. For the sample, actives were picked, then their nearest neighbours and some compounds at random. A number with no mark means an inactive call. Calls come from the whole dose curve; as a rule, active = well fitted inhibition curve with a large enough effect; inconclusive = small, poorly fitted or top-dose-only effect; inactive = flat fitted curve, though single readings scatter.
Potency is the fitted concentration of half-maximal effect.

Assay: qHTS for Inhibitors of human tyrosyl-DNA phosphodiesterase 1 (TDP1): qHTS in cells in presence of CPT; note: nearly all actives have a fitted effect of over 55% in size
Details: chicken DT40 Tdp1-/-;hTDP1 cells + 20 nM CPT, ATP luminescence, 48 h; series mostly up to 46.2 µM
Outline: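 Chicken DT40 Tdp1-/- cells stably complemented with human TDP1 were seeded at 400 cells/well in medium containing 20 nM camptothecin, exposed to pin-transferred compounds, and grown at 37 °C for at least 48 hr. Viability was read as ATP luminescence.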
With `C=CCN(CC=C)S(=O)(=O)c1ccc(C(=O)Nc2nc3c(s2)CCc2ccccc2-3)cc1` the Potency was 16.4 µM (active).
With `CC1(C)CC(=O)C(CC(=O)N2CCC(Cc3ccccc3)CC2)C(=O)C1` the Potency was “inactive”.
In the case of `C/C(CC(=O)NC(C)c1ccccc1)=N\NC(N)=S` (configuration not stated), the Potency is reported as “inactive”.
With `N#C/C(=C\c1ccccc1C(F)(F)F)C(=O)Nc1ccccc1F` the Potency was “inactive”.
With `O=[N+]([O-])c1ccc(N2CCN(c3ccc(F)cc3)CC2)cn1` the Potency was “inactive”.
For `CC(C)CC(=O)NC(=S)NCc1ccccc1`, the Potency was “inactive”.
In the case of `CCc1cc2c(NC3CCCC3)ncnc2s1`, the Potency is reported as 7.31 µM (active).
With `CCN(CC)c1nc(-c2ccccc2)cc(C(F)(F)F)c1C#N` the Potency was “inactive”.
With `COC(=O)c1sc(-c2ccc(C(C)(C)C)cc2)cc1NC(=O)/C=C/C(=O)O` the Potency was 4.61 µM (active).
For `CCOC(=O)c1c(C)[nH]c(C)c1S(=O)(=O)N(C)CC(=O)Nc1ccccc1C`, the Potency was “inactive”.
In the case of `O=C(CCNC(=O)c1ccccc1)NN=Cc1ccc(Br)o1`, the Potency is reported as “inactive”.
For `COc1ccc(NC(=O)c2cc(-c3cc(OC)c(OC)c(OC)c3)nc3ccccc23)c(OC)c1`, the Potency was 13 µM (active).
With `CC(C)(C)OC(=O)N1CCN(C(=O)c2[nH]c(C(F)(F)F)nc2-c2ccccc2)CC1` the Potency was “inactive”.
In the case of `O=C(CSc1nnnn1C1CCCC1)N1CCCCC1`, the Potency is reported as “inactive”.
For `C=CCn1c(=O)n(C)c2c(=O)n(C)c(=O)n(C)c21`, the Potency was “inactive”.
In the case of `O=C(C1CCCN(S(=O)(=O)c2cccc3nonc23)C1)N1CCN(c2ccccc2F)CC1` (configuration not stated), the Potency is reported as 18.4 µM (active).
For `COc1cc(N2C(=O)c3ccccc3C2=O)c(Cl)cc1C(=O)OCC(=O)N1CCOCC1`, the Potency was “inactive”.
With `COc1ccccc1-n1c(SCC(=O)Nc2ccc(Cl)cc2)nc(O)c(Cc2ccccc2)c1=O` the Potency was “inactive”.
With `CCNC(=O)CCc1nc(-c2ccc(C)cc2)no1` the Potency was “inactive”.
With `CNC(=O)COc1ccc(S(=O)(=O)Nc2ccccc2)cc1` the Potency was “inactive”.
With `CCN(CC(=O)Nc1c(F)cccc1F)C(=O)c1ccc(S(=O)(=O)N2CCCCC2)cc1` the Potency was “inactive”.
For `CSCCC(NC(=O)c1ccco1)C(=O)Nc1cc(C)ccn1` (configuration not stated), the Potency was “inactive”.
With `CC(=O)OC1CCC2(O)CC1(C)CCC1C2CC1(C)C` (configuration not stated) the Potency was “inactive”.
In the case of `CS(=O)(=O)c1ccc2nc(NC(=O)CN3CCCCCC3)sc2c1`, the Potency is reported as “inactive”.
With `COc1ccc(Nc2ccc3ccccc3c2)cc1` the Potency was “inactive”.
With `CC1=C(C(=O)OC2CCCCC2)C(c2ccccc2F)NC(=O)N1` (configuration not stated) the Potency was “inactive”.
With `COC(=O)c1ccc(/C=C2/C(=O)Oc3ccccc32)cc1` the Potency was “inactive”.
With `COc1ccc(S(=O)(=O)Nc2ccc(O)c(Sc3nc4ccccc4s3)c2)cc1` the Potency was “inactive”.
In the case of `COC(=O)[C@@H]1CC2=CC(=O)CC[C@]2(C)[C@@]23O[C@@H]2C[C@@]2(C)[C@@H](CC[C@@]24CCC(=O)O4)[C@H]13`, the Potency is reported as “inactive”.
For `COC(=O)c1cc(OCC(=O)NC2CCCc3ccccc32)cc(C(=O)OC)c1` (configuration not stated), the Potency was “inactive”.
For `c1ccc(CSCCc2ccncc2)cc1`, the Potency was “inactive”.
For `CCCc1ccc(C(=O)COC(=O)CN2C(=O)NC3(CCCCC3C)C2=O)cc1` (configuration not stated), the Potency was “inactive”.
With `O=C(Nc1ccccc1F)c1ccc(S(=O)(=O)N2CCCCCC2)cc1` the Potency was “inactive”.
With `Cc1cccc(C(=O)N2CCC(c3nc4ccccc4s3)CC2)c1` the Potency was “inactive”.
For `CCc1cc2c(=O)c(-c3nc4ccccc4n3C)c(CCCC(=O)O)oc2cc1OC(=O)C(C)(C)C`, the Potency was “inactive”.
With `COc1ccc(N2CCN(C(=O)c3cn(C)c4ccc(S(=O)(=O)N5CCOCC5)cc4c3=O)CC2)cc1` the Potency was “inactive”.
For `O=C(CN1C(=O)NC2(CCc3ccccc32)C1=O)NC1CCCCC1` (configuration not stated), the Potency was “inactive”.
In the case of `Cc1cccc(CNC(=O)c2cnn(-c3nccc(-c4ccccc4F)n3)c2C2CC2)n1`, the activity change, negative = growth inhibition is reported as -0.952% [at 9.04 µM].
For `Cc1nn(CCCC(=O)NCc2ccccc2Cl)c(=O)c2nccn12`, the Potency was “inactive”.
In the case of `CCc1nc2c(cnn2-c2ccc(C)cc2)c(=O)n1-c1ccc(C)cc1`, the Potency is reported as “inactive”.
With `c1ccc(C[C@H]2CNCCN2CCC23CC4CC(CC(C4)C2)C3)cc1` the Potency was 10.3 µM (active).
With `COc1ccc(C(=O)NC2CC(C)(C)NC(C)(C)C2)cc1OC` the Potency was “inactive”.
With `COc1ccc(Cn2c(-c3ccc(Cl)cc3)c[n+]3ccccc23)cc1` the Potency was 1.84 µM (active).
With `O=S(=O)(c1ccc2nc(N3CCN(c4cccc(Cl)c4)CC3)ccc2c1)N1CCCCC1` the Potency was “inactive”.
In the case of `COc1ccc(-n2c(C)nc3c(cnn3-c3ccccc3)c2=O)cc1`, the Potency is reported as 29.1 µM (active).
With `CC(=O)NCCNC(=O)c1cc(-c2cccc3ccccc23)nc2ccccc12` the Potency was “inactive”.
With `c1ccc(Cc2ccc(OCCn3ccnc3)cc2)cc1` the Potency was 20.6 µM (active).
For `c1ccc(-c2c[nH]c(-c3ccccc3)c2)cc1`, the Potency was “inactive”.
For `Nc1nc(SC23CC4CC(CC(C4)C2)C3)ns1`, the Potency was “inactive”.
For `CCN(CC)CCCN=Cc1c(O)n(-c2ccc(C)cc2)c(=O)c2ccccc12`, the Potency was “inactive”.
With `Cc1ccc(-n2ncc3c(NCCCn4ccnc4)ncnc32)cc1Cl` the Potency was 20.6 µM (active).
For `CC(=O)C[C@@H]1OC[C@H](C)N1S(=O)(=O)c1ccc(C)cc1`, the Potency was “inactive”.
For `Cc1cc(C(=O)N2CCCC2(C)C(=O)O)c(C)o1` (configuration not stated), the Potency was “inactive”.
In the case of `COCCn1c(C)cc(C(=O)CSc2nc3ccccc3c(=O)n2C(C)COC)c1C` (configuration not stated), the Potency is reported as 20.6 µM (active).
For `CCC(=O)Nc1nc2ccccc2n1Cc1ccccc1C`, the Potency was 14.6 µM (active).
With `COCCN(CCOC)S(=O)(=O)c1ccc(C(=O)Nc2nc3c(s2)CCc2ccccc2-3)cc1` the Potency was 9.2 µM (active).
For `CC(=O)Nc1ccc(-c2nc3ccccc3o2)cc1`, the Potency was “inactive”.
For `O=C1CS(=O)CN1c1ccc(Oc2ccccc2)cc1` (configuration not stated), the Potency was “inactive”.
With `O=C(Cn1cc(C(F)(F)F)ccc1=O)Nc1ccc2c(c1)OCCO2` the Potency was “inactive”.
In the case of `COc1ccc(-c2cc(C(=O)N(C)CC(=O)Nc3ccccc3Cl)c3ccccc3n2)cc1OC`, the Potency is reported as 20.6 µM (active).
For `OC(COc1ccc2ccccc2c1)CN1CCOCC1` (configuration not stated), the Potency was “inactive”.
In the case of `O=C(Nc1ccc(Br)cn1)c1ccc([N+](=O)[O-])o1`, the Potency is reported as 2.06 µM (active).
For `CCN(CC)CCNCC(=O)Nc1ccc(Oc2ccccc2)cc1`, the Potency was “inactive”.
With `COc1ncc2nc(-c3ccc(Cl)cc3)c(=O)n(-c3ccccc3)c2n1` the Potency was “inactive”.
With `CCOC(=O)N1CCC(Nc2c(NCCN3CCN(c4cccc(Cl)c4)CC3)c(=O)c2=O)CC1` the Potency was “inactive”.
For `O=S1(=O)CCC(NC(=S)SCc2ccccc2Br)C1` (configuration not stated), the Potency was 8.2 µM (active).
With `CCn1cc(/C=C(\NC(=O)c2ccc(C)cc2)C(=O)NCCN2CCOCC2)c2ccccc21` the Potency was “inactive”.
In the case of `Cc1nc(-c2ccc(Cl)cc2)sc1C(=O)NN`, the Potency is reported as “inactive”.
In the case of `COCCn1cnc2c1c(=O)n(CC(=O)NN)c(=O)n2Cc1ccccc1`, the Potency is reported as “inactive”.
With `OCC1(CO)CC2(C1)CC(CO)(CO)C2` the Potency was “inactive”.
With `Cc1nn2c3cc(N4CCOCC4)ccc3nc2c2ccccc12` the Potency was “inactive”.
For `C=CCNC(=S)NNC(=O)c1ccc(Br)o1`, the Potency was “inactive”.
With `CCOC(=O)C1CCCN(C(=O)C2CCN(c3nnc(-n4cccc4)s3)CC2)C1` (configuration not stated) the Potency was “inactive”.
In the case of `CC(=O)NN1C(=O)c2ccccc2NC1c1ccccc1` (configuration not stated), the Potency is reported as “inactive”.
With `Oc1cccc(/C=N/Nc2ccc(Cl)nn2)c1O` the Potency was 0.092 µM (active).
In the case of `Cc1cc(OC(C)C(=O)Nc2sc3c(c2C(N)=O)CCCC3)ccc1Cl` (configuration not stated), the Potency is reported as “inactive”.
With `COc1ccc(C(=O)NCC(c2ccc(N(C)C)cc2)N2CCc3ccccc32)c(OC)c1` (configuration not stated) the Potency was 18.4 µM (active).
With `COc1ccc(NS(=O)(=O)c2ccc(Oc3c(C#N)cccc3C#N)cc2)cc1` the Potency was 10.3 µM (active).
For `COc1cccc(CNC(=O)Cn2c(=O)c3cccn3c3ccc(F)cc32)c1OC`, the Potency was “inactive”.
With `C[C@@H](NC(=O)OC(C)(C)C)c1nnc(S(=O)(=O)Cc2ccccc2)o1` the Potency was 0.651 µM (active).
For `CN(CC(=O)NCCc1ccccc1)S(=O)(=O)c1cnc[nH]1`, the Potency was “inactive”.
With `COc1ccc(-n2nc3c(c2NC(=O)c2ccc(N4C(=O)CCC4=O)cc2)CSC3)cc1` the Potency was “inactive”.
For `O=C(COc1ccccc1)NCCc1nc2ccccc2[nH]1`, the Potency was “inactive”.
In the case of `CCc1ccc(CN(C)C(=O)C2CCC(=O)N(Cc3cccc(OC)c3)C2)nc1` (configuration not stated), the Potency is reported as “inactive”.
With `CC(=O)N1CCCc2ccc(NS(=O)(=O)c3ccc(F)cc3F)cc21` the Potency was “inactive”.
For `COc1ccc(CCNC(=O)C(=O)NCc2ccccc2C)cc1OC`, the Potency was “inactive”.
In the case of `Nc1ccccc1Sc1ccc(C(F)(F)F)cc1[N+](=O)[O-]`, the Potency is reported as “inactive”.
With `COc1ccc(C2OC(=O)CC2C(=O)NC(C)C)cc1` (configuration not stated) the Potency was “inactive”.
With `O=S(=O)(c1ccc(Br)cc1)c1nnn2c1nc(NC1CCCCCC1)c1sccc12` the Potency was “inactive”.
For `CCOCCCNC(=O)c1cn(CC(C)C)c(=O)c2c1c1ccccc1n2C`, the Potency was “inactive”.
In the case of `CCN1CCc2nc(NC(=O)c3cc(F)c(F)cc3Cl)sc2C1`, the Potency is reported as “inactive”.
In the case of `CCN(CC)S(=O)(=O)c1ccc(Cl)c(NC(=O)c2ccncc2)c1`, the Potency is reported as “inactive”.
For `CC(=O)c1sc(N2C(=O)c3oc4ccccc4c(=O)c3C2c2ccc(C)cc2)nc1C` (configuration not stated), the Potency was “inactive”.
For `CCOC(=O)c1c(S(=O)(=O)Nc2ccc(CN3CCC(C)CC3)cc2)c(C)n(C)c1C`, the Potency was “inactive”.
For `O=C(NC(=S)N1CCCCC1c1cccnc1)c1ccccc1` (configuration not stated), the Potency was “inactive”.
For `O=C(CCN1C(=O)c2ccccc2C1=O)Nc1cccc(F)c1`, the Potency was “inactive”.
With `CC1CCC2(CC1)NC(=O)N(CC(=O)c1ccc3c(c1)OCO3)C2=O` (configuration not stated) the Potency was “inactive”.
For `COc1ccc(CS(=O)/C(Cl)=C(/Cl)C(=O)Nc2ccc(OC)nc2)cc1` (configuration not stated), the Potency was 0.0184 µM (active).
In the case of `COc1ccc(CNC(=O)c2ccc(NS(=O)(=O)c3ccc4[nH]c(=O)[nH]c4c3)cc2)cc1OC`, the Potency is reported as “inactive”.
With `Cc1cccc(C)c1N1C(=O)CN(Cc2ccccc2)C1=S` the Potency was “inactive”.
With `Cc1cccc(OCC(=O)NCCNC(=O)c2cccnc2)c1` the Potency was “inactive”.
With `CCCCN(C(=O)c1ccc2ccccc2c1)c1c(N)n(CCCC)c(=O)[nH]c1=O` the Potency was “inactive”.
